Compounds with a hit are over-represented: about 10% of the library has one in this group of screens.
BAZ2B block: qHTS Assay for Inhibitors of BAZ2B | Potency, µM (top dose mostly 114 µM), for inactives: top-dose activity change, negative = inhibition, hits mostly inhibitors | 4.4% of 360,000 active | Bromodomain adjacent to zinc finger domain protein 2B (Homo sapiens), Q9UIF8 | AlphaScreen BAZ2B-H3K14Ac peptide displacement; also: % is scaled to controls: 0 for no effect and ±100 for the full control effect; nearly all actives have a fitted effect of over 60% in size
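Complex of BAZ2B and biotin-H3K14Ac (50 nM apiece) forms over 30 min at RT, then faces library compounds up to 110 uM for another 30 min; AlphaScreen beads added, 20 min dark incubation, luminescence read.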
JMJD2A Tudor: qHTS Assay for Inhibitors of JMJD2A-Tudor Domain | Lysine-specific demethylase 4A (Homo sapiens), O75164 | AlphaScreen JMJD2A-Tudor / H3K4me3 peptide binding | Potency, µM (highest dose often 114 µM), inactives show top-dose activity change, negative = inhibition, usual class: inhibitors | 4.4% of 390,000 active | AID 504339, 2011; also: % is scaled to controls: 0 for no effect and ±100 for the full control effect; nearly all actives have a fitted effect of over 50% in size
HP1b chromo inh: HTS for Inhibitors of HP1-beta Chromodomain Interactions with Methylated Histone Tails | 0.56% of 390,000 active | AlphaScreen HP1-beta / biotin-H3K9me3 peptide binding | AID 540317, 2011 | Potency, µM (top dose mostly 114 µM), without a hit: at the highest dose activity change, negative = inhibition, usual class: inhibitors; also: nearly all actives have a fitted effect of over 70% in size
Target sequence (P83916 whole entry, looked up): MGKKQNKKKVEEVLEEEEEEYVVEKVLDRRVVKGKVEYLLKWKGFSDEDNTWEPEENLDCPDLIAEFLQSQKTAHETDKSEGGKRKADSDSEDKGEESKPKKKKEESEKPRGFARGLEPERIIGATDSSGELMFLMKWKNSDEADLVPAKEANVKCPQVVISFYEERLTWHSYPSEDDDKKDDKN
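HP1-beta protein (50 nM final) preincubated 30 min at room temperature with biotinylated H3(1-18)K9me3 peptide (50 nM) in PBS pH 7.4, 0.01% Tween-20, then compound added for 30 min. AlphaScreen streptavidin donor/nickel chelate acceptor beads (10 ug/mL final), 30 min dark, luminescence read.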
G9a block: qHTS Assay for Inhibitors of Histone Lysine Methyltransferase G9a; 8.8% of 350,000 active; Potency, µM (series often up to 102 µM), inactives show top-dose activity, negative = inhibition, actives largely listed as inhibitors; Histone-lysine N-methyltransferase EHMT2 (Homo sapiens), Q96KQ7; AID 504332, 2011; G9a H3K9 monomethylation, AlphaScreen, 2 h; also: % is scaled to controls: 0 for no effect and ±100 for the full control effect; nearly all actives have a fitted effect of over 75% in size
Target sequence (Q96KQ7 913-1193 limits assumed): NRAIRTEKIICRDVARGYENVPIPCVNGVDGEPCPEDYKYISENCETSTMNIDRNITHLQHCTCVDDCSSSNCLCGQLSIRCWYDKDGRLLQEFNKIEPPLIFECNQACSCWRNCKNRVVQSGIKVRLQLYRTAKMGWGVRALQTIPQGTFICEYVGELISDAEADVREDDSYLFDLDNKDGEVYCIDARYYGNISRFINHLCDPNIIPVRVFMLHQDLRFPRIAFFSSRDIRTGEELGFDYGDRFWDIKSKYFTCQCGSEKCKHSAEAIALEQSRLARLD
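Step 1: enzyme (final 20 nM) with compound, 15 min RT. Step 2: substrate peptide 500 nM and SAM 20 uM, 2 h RT. Step 3: anti-H3K9me1 antibody and AlphaScreen beads, 10 min, then plate read.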
GLS inh: qHTS for Inhibitors of Glutaminase (GLS); Glutaminase kidney isoform, mitochondrial (Homo sapiens), O94925; Potency, µM (titrated, usually from 45.5 µM), inactives show at the top dose activity change, negative = inhibition, usual class: inhibitors; 0.21% of 410,000 active; GLS enzymatic activity, qHTS titration; also: % is scaled to controls: 0 for no effect and ±100 for the full control effect
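hKGA in 45 mM KH2PO4 pH 8.2, 0.02% Tween-20 with pin-transferred compounds; 1 mM L-glutamine (stock) plus glutamate oxidase/HRP/Amplex Red coupling added. Fluorescence read initially and after 30 min at RT.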
An asterisk follows results filed as active; ! = not active in a repeat; [ ] = another dose, or the depositor's remark. Calls follow the shape of the dose curve; as a rule, active = well fitted curve in the direction sought with a large enough effect; inconclusive = small, poorly fitted or top-dose-only effect, or another doubt; inactive = no such curve, though single readings can be large; an effect the other way counts as inactive or inconclusive. Potency is read from the fitted curve at half-maximal effect.

CC(C)C(=O)NC(=S)N1CCc2ccccc21 was read as BAZ2B block -6%, JMJD2A Tudor -16%, HP1b chromo inh 8%, G9a block inconclusive and GLS inh 16%.
COc1ccccc1N1CCN(S(=O)(=O)c2ccc(F)cc2)CC1 was read as BAZ2B block inconclusive, JMJD2A Tudor -11%, HP1b chromo inh 12%, G9a block inconclusive and GLS inh 5%.
For CCN1C(C(=O)c2ccccc2)=C(OC(=O)COc2ccc(C)cc2)c2ccccc2S1(=O)=O the results were BAZ2B block inconclusive, JMJD2A Tudor 50µM*, HP1b chromo inh -3%, G9a block 16µM* and GLS inh 1%.
Screening CCCCS(=N)(=O)CC[C@H](N)C(=O)O (stereo not given in full) returned G9a block 10µM*!.
For COc1ccc(CNC(=S)Nc2ccc(F)c(Cl)c2)cc1OC the results were BAZ2B block -27%, JMJD2A Tudor -6%, HP1b chromo inh 17%, G9a block -20% and GLS inh 8%.
`O=C(CN1CCN(S(=O)(=O)c2ccc(F)c(Cl)c2)CC1)N1CCc2ccccc21` gave BAZ2B block 1%, JMJD2A Tudor -11%, HP1b chromo inh 30%, G9a block 5%[12.7 µM] and GLS inh -1%.
`COC(=O)c1c(N)n(-c2ccc(N3CCOCC3)cc2)c2nc3ccccc3nc12` gave BAZ2B block inconclusive and G9a block 10µM*.
Screening N#Cc1ccc(Oc2ccc(S(=O)(=O)N3CCCC3)cn2)cc1 returned BAZ2B block 0%, JMJD2A Tudor 2%, HP1b chromo inh 18%, G9a block -13% and GLS inh -19%.
CCOC(=O)NC1(NCC(C)C)Oc2ccccc2O1 was read as BAZ2B block 0%, JMJD2A Tudor inconclusive, HP1b chromo inh -14%, G9a block 0.89µM* and GLS inh 51%.
COc1cccc(CN2CCN(Cc3cc(OC)c(OC)cc3OC)CC2)c1 was read as BAZ2B block 20µM*, JMJD2A Tudor 1.6µM*, HP1b chromo inh 18µM*, G9a block 45µM* and GLS inh 76%.
For NC(=O)c1cc([N+](=O)[O-])ccc1Nc1ccccc1 the results were BAZ2B block 4%, JMJD2A Tudor -24%, HP1b chromo inh 18%, G9a block 10%[2.33 µM] and GLS inh 6%.
CCOC(=O)C1CCCN(Cc2nc(N)nc(Nc3ccccc3OC)n2)C1 (stereo not given) was read as BAZ2B block inconclusive, JMJD2A Tudor 56µM*, HP1b chromo inh 38%, G9a block 26% and GLS inh 3%.
Screening N#Cc1ccccc1S(=O)(=O)N1CCN(Cc2cccs2)CC1 returned GLS inh -10%.
`Nc1[nH]n(-c2ccccc2)c(=O)c1N=Nc1ccc2c(c1)OCCO2` gave BAZ2B block 10µM*, JMJD2A Tudor 20µM*, HP1b chromo inh 45µM*, G9a block 10µM* and GLS inh inconclusive.
For Fc1ccc(-c2[nH]ncc2CN2CCN(c3ccc(F)cc3)CC2)cc1 the results were BAZ2B block -39%, JMJD2A Tudor -28%, HP1b chromo inh -13%, G9a block inconclusive and GLS inh -22%.
Screening c1ccc2c(c1)CCN(c1nc3cc4c(cc3s1)OCO4)C2 returned BAZ2B block inconclusive, JMJD2A Tudor -34%[57.1 µM], HP1b chromo inh -24%, G9a block 3.2µM* and GLS inh 11%.
Screening COc1cc(SC)ccc1C(=O)N1CC(C)OC(C)C1 (stereo not given) returned BAZ2B block -5%, JMJD2A Tudor -13%, HP1b chromo inh -19%, G9a block -3% and GLS inh -4%.
`CCC1(c2ccccc2)NC(=O)N(CC(=O)Nc2ccc3c(c2)CCC3)C1=O` (stereo not given) gave GLS inh 6%.
Cc1cc(C(=O)NC2CCCc3c2cnn3-c2cc(F)cc(F)c2)nn1C (stereo not given) was read as BAZ2B block 0%, JMJD2A Tudor -7%, HP1b chromo inh 25%, G9a block 60% and GLS inh -12%.
`COc1ccc(CN2C(=O)C(NC(=O)c3ccccc3OC)(C(F)(F)F)N=C2c2ccccc2)cc1` (stereo not given) gave BAZ2B block -19%, JMJD2A Tudor -14%, HP1b chromo inh 30%, G9a block 6%[59 µM] and GLS inh -2%.
Screening COc1ccc(Nc2cc(C(=O)NCCCN3CCN(C)CC3)c3ccccc3n2)cc1OC returned BAZ2B block -32%, JMJD2A Tudor -22%, HP1b chromo inh -9%, G9a block 3.5µM* and GLS inh 14%.
C=CCn1c(SCn2nnc3ccccc3c2=O)nnc1-c1ccc(F)cc1 was read as BAZ2B block 10%, JMJD2A Tudor -7%, HP1b chromo inh 41%, G9a block 32µM* and GLS inh -11%.
Screening CC(C)c1ccc(NC(=O)N(CCc2nc3ccccc3[nH]2)C2CCCC2)cc1 returned BAZ2B block 11%[57.1 µM], JMJD2A Tudor 0%, HP1b chromo inh 19%, G9a block -6%[59 µM] and GLS inh 5%.
Screening COc1ccc([C@H]2CC(=O)C=C(c3cc(Cl)ccc3OC)C2)cc1 returned BAZ2B block 1%, JMJD2A Tudor -11%, HP1b chromo inh 44%, G9a block -11%[0.501 µM] and GLS inh 3%.
Screening CCN1CCN(CC(O)COC(c2ccccc2)c2ccccc2)CC1 (stereo not given) returned JMJD2A Tudor -5%, HP1b chromo inh 35%, G9a block 8% and GLS inh -2%.
Screening Cc1nn(C(C)C(=O)NCCc2ccco2)c(=O)c2nn(-c3ccccc3)c(C)c12 (stereo not given) returned BAZ2B block -18%, JMJD2A Tudor 79µM*, HP1b chromo inh 1%, G9a block 33% and GLS inh 0%.
For NC(=O)c1ccc(NC(=O)c2cncn2-c2ccccc2)cc1 the results were BAZ2B block 3%, JMJD2A Tudor inconclusive, HP1b chromo inh -4%, G9a block -28% and GLS inh inconclusive.
